Screening data as filed in PubChem.
The list is not random: actives were taken first. Their share in the collection is about 1.2%.
PKA-R1A act = activates the PKA-R1A holoenzyme complex; P00514+P68181; PKA-R1A dissociation, Cy5-IP20 fluorescence polarization; scaled: DMSO 0%, 113 µM cGMP 100%; activation, % at 11.4 µM; hit rate 0.083% among 340,000; AID 504707;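 active = percent activation above the mean of all tested compounds plus 3 SD, cut at about 19% in these data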;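 also: higher means more PKAc released from R1A so a rise in polarization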
PG9 Ab binder = PG9 antibody binding by small molecule; TR-FRET gp120-PG9 antibody binding; inhibition, % at 6.7 µM; hit rate 0.43% among 360,000; AID 624416; in the data active = inhibition above about 8.5%
NR1D1 modulator = modulators of human Rev-erb alpha DNA binding; activity, % at 10 µM; P20393; AID 1259318; hit rate 0.79% among 370,000; Rev-erbα–FITC-DNA binding, fluorescence polarization, 90 min;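 active = activity above about 14%, limit read from the data; passing the limit was not always enough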
PKA-R2B activ = activators of human PKA-R2B complex; P22694+P31323; activation, % at 11.4 µM; AID 504700; hit rate 0.079% among 340,000; PKA-R2B holoenzyme dissociation, Cy5-IP20 fluorescence polarization; R2B truncated from residue 108, S112A mutant; 0% DMSO only, 100% 113 µM cGMP;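 active = activation above a cutoff set at the mean over all compounds plus 3 SD, cut at about 18% in these data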;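 also: higher means more holoenzyme dissociation and a rise in polarization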
Target sequence (P31323 whole entry, looked up, other chains not shown, the tested form may be a part): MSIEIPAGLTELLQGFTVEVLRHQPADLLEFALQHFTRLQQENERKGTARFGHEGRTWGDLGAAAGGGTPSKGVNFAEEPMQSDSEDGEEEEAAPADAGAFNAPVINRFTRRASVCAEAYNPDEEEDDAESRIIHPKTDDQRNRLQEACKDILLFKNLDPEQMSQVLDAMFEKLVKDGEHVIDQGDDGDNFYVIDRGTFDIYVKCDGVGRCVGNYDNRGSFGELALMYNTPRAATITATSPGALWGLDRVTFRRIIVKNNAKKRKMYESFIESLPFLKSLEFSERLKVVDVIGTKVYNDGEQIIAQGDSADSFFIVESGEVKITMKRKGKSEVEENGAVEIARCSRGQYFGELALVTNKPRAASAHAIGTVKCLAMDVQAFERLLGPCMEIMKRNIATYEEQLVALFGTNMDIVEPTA
NR1D1 mod conf = confirmation of modulators of human Rev-erb alpha DNA binding. shares compounds with NR1D1 modulator. Rev-erb alpha FITC-DNA binding, fluorescence polarization, 90 min. hit rate 61% among 3,000. activation, % at 25 µM;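 active = activation at or above a set limit, or at least 3 SD above the negative control mean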
RORg counter = RORgamma DNA-binding activity, dose-response counter-screen | shares compounds with NR1D1 modulator | purified RORgamma protein-FITC-DNA binding, fluorescence polarization | IC50, µM | hit rate 8% among 910;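 active = Compounds whose fitted half-maximal concentration for disrupting protein-DNA binding is below 10 micromolar; the record names Rev-erb in its text, so the target is in doubt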
Hits are given with their value; - = inactive; . = not tested or not shown.

SMILES	PKA-R1A act	PG9 Ab binder	NR1D1 modulator	PKA-R2B activ	NR1D1 mod conf	others
CCOc1cc(N(CC)CC)ccc1/C=C(/C#N)c1nc2ccccc2[nH]1	-	-	73	-	58	RORg counter=-
O=C(NC1CCCC1)C1CCN(S(=O)(=O)c2ccc3[nH]c(=O)oc3c2)CC1	.	.	-	.	.
CC(C)(C#N)Cc1cc(CC(C)(C)C#N)cc(C(C)(C)C)c1	-	-	22	-	43	RORg counter=-
COc1ccc(NC(=O)C2CCCN(S(=O)(=O)c3ccc4[nH]c(=O)ccc4c3)C2)cc1OC (stereo not given)	-	-	23	-	-
COC(=O)[C@H](C(C)C)N(CCCc1cn(Cc2ccc(C)cc2)nn1)S(=O)(=O)c1ccccc1Br	.	.	-	.	.
COc1cc(OC)c(C(=O)OCC(=O)c2ccc3c(c2)NC(=O)CO3)cc1OC	-	-	-	-	.
COc1cc(CCC(=O)OCC(=O)NCC2CCCCC2)cc(OC)c1OC	-	-	16	-	-
Cc1nc(NC(=O)c2cncc(Br)c2)ccc1Br	-	-	62	-	55	RORg counter=-
CC1CCN(S(=O)(=O)c2ccc3nc(N4CCN(c5ccccc5)CC4)ccc3c2)CC1	.	-	92.4	.	56.7	RORg counter=-
Cc1cc(Br)cn2c(Cc3ccccc3)c(-c3cccc(Cl)c3)nc12	.	-	19	.	16
O=S(=O)(NCCc1csc(-c2cccnc2)n1)c1cccs1	-	-	24	-	-
Cc1cc(OC(C)C(=O)NCc2ccccn2)c2c(C)c(Cc3ccccc3)c(=O)oc2c1 (stereo not given)	-	-	86	-	142	RORg counter=-
C[C@H]1[C@@H](N(C)Cc2ccccc2)CC[C@@]23CCCN2C(=O)CCC[C@@H]13	.	.	-	.	.
Cc1ccc(Cn2c(SCC(=O)Nc3cc(C)on3)nc3ccccc3c2=O)cc1	-	17	45	-	19
Cc1noc(C)c1NC(=O)Nc1ccc2c(c1)C(=O)N(C)[C@H]1CC[C@H](CC(=O)NCc3ccc(Cl)cc3)O[C@@H]1CO2	.	.	-	.	.
COc1ccc(C(=O)Nc2ccc(N3CCN(c4ccc(OC)cc4)CC3)c(C#N)c2)cc1	-	-	84	-	56
CC(C)Cn1c(SCC(=O)N(C)C2CCS(=O)(=O)C2)nc2cc(Cl)ccc2c1=O (stereo not given)	-	-	-	-	.
Cc1ccc(NC(=S)Nc2ccc(S(=O)(=O)N3CCOCC3)cc2)cc1S(=O)(=O)N1CCOCC1	-	-	16.6	-	-
Cn1c(SCC(=O)NC2CCCCC2)nnc1-c1cc2cc(Cl)ccc2o1	-	-	101	-	27
COc1cc(/C=C(\C#N)c2nc3ccccc3[nH]2)cc(OC)c1O	-	-	31	-	46	RORg counter=-
CCC(=O)c1cn(CC(=O)Nc2cccc(OC)c2)c2ccccc12	-	-	26	-	-
O=C(Nc1ccc(O)c(-c2nc3ccccc3s2)c1)c1cccs1	-	36	360	-	703	RORg counter=-
Cc1ccc(NC(=O)C2CC(=O)n3c(nc4ccccc43)N2)cc1Cl (stereo not given)	-	-	-	-	.
COc1ccc2nc(C)cc(SCC(=O)Nc3c(C)cc(C)cc3C)c2c1	-	-	412	-	19
CC1(C)Cc2c(sc3c2c(N)nc(=S)n3Cc2ccc(Br)cc2)CO1	-	-	135	-	95	RORg counter=-
SMILES	PKA-R1A act	PG9 Ab binder	NR1D1 modulator	PKA-R2B activ	NR1D1 mod conf	others
CN(CCOC(=O)CC1C=CCC1)C1CN(Cc2cn(Cc3ccccc3Cl)nn2)S(=O)(=O)C1 (stereo not given)	.	.	-	.	.
O=C(NCc1ccccc1)c1ccc(CO)cc1	.	.	-	.	.
COc1ccc(OC)c(NC(=O)c2c(NC(=O)CCC(=O)O)sc3c2CCCCC3)c1	-	-	-	-	.
CC(=O)Nc1ccc2ccc3cccc4ccc1c2c34	-	-	33	-	28
CCOC(=O)[C@H](CCc1ccccc1)N[C@H]1CCCN2CCC[C@@H](C(=O)O)N2C1=O	.	.	-	.	.
O=C(CSc1nc(-c2ccco2)cc(C(F)(F)F)n1)N1CCCc2ccccc21	-	-	25	-	-
CCOC(=O)c1cc(-c2ccc(F)cc2)nc2c1c(=O)[nH]c(=O)n2Cc1ccccc1	-	-	-	-	.
Cc1nc(NCCc2ccc(Cl)cc2)c2nnn(Cc3ccccc3)c2n1	-	-	40	-	35	RORg counter=-
O=C(COc1ccc2ccccc2c1Br)NC(=S)Nc1cccc(CO)c1	-	-	24	-	21
COC(=O)[C@]12C[C@H](CC(=O)N3CCCCC3)C(=O)N(Cc3ccc(Cl)cc3Cl)C1=C[C@H](C(C)(C)C)O[C@@H]2C	.	.	-	.	.
CCCCOc1ccc(C(=O)n2ccc3ccc(-c4ccc5ccn(Cc6cccc(C(=O)OC)c6)c5c4)cc32)cc1	.	.	37	.	21
Cc1c(C(=O)N/N=C/c2ccccc2Cl)[nH][nH]c1=O	.	.	-	.	.
COc1ccc(Cn2ccc3ccc(-c4ccc5ccn(C(=O)c6ccc(C)cc6)c5c4)cc32)cc1	.	.	37	.	45	RORg counter=-
O=C(NCc1cccc(F)c1)c1cccc2c1C(=O)c1ccc(N3CCOCC3)cc1S2(=O)=O	-	-	118	-	87	RORg counter=-
Cn1c(SCC(=O)c2ccc3c(c2)Cc2ccccc2-3)nnc1-c1ccccc1	-	-	62	-	47	RORg counter=7.5
CCOc1ccc(NC(=O)Cn2cc(C(=O)CC)c3ccccc32)cc1	-	.	.	-	.
CC(=O)c1c(C)[nH]c(C(=O)Nc2cc(S(=O)(=O)N3CCCCC3)ccc2C)c1C	-	-	17	-	-
COc1ccc2[nH]c3c(c2c1)CCN[C@]31C(=O)N(c2ccccc2)c2ccccc21	.	.	-	.	.
CCN(CC)c1ccc2cc(C(C)=O)c(=O)oc2c1	-	-	36	-	-
CCn1c(CNC(=O)c2ccccc2F)cc2ccccc21	-	-	-	-	.
O=C(CSc1nnnn1-c1ccccc1)Nc1ccc(Cl)cc1	-	-	-	-	.
Cc1nc(SCC(=O)Nc2ccc(C)c(F)c2)c2oc3ccccc3c2n1	-	-	779	-	682
CC(C)CNC(=O)OCc1cn(Cc2ccccc2)nn1	.	.	-	.	.
O=C(CSc1nc(-c2ccccc2F)nc2nc[nH]c12)Nc1c(Cl)cc(Cl)cc1Cl	.	-	38	.	-
Nc1[nH]c2cc(Cl)ccc2c1C(=O)NCCc1ccc(Cl)cc1	.	.	-	.	.
SMILES	PKA-R1A act	PG9 Ab binder	NR1D1 modulator	PKA-R2B activ	NR1D1 mod conf	others
COc1cccc(-c2nc(CS(=O)(=O)CC(=O)Nc3ccccc3C)c(C)o2)c1	-	-	-	-	.
CCSC1=N/C(=C\c2ccc3c(c2)OCO3)C(=O)S1	-	-	-	-	.
COC(=O)[C@]12C[C@H](CC(=O)NCC34CC5CC(CC(C5)C3)C4)C(=O)N(Cc3ccc(Cl)cc3Cl)C1=C[C@H](C(C)(C)C)O[C@@H]2C	.	.	-	.	.
CCN(CC)c1ccc2cc(-c3nnc(-c4ccncc4)o3)c(=O)oc2c1	-	-	59	-	30
CC(=O)c1cc2c(cc1N/C(=N/S(=O)(=O)c1ccc(Br)cc1)c1ccccc1)OCO2	-	-	97	-	-
CC(C)(C)OC(=O)/C=C/[C@@H](CC1CCCC1)Sc1ccc(C(C)(C)C)cc1	.	.	-	.	.
N#Cc1c2ncn(CC(=O)c3ccc(Br)cc3)c(=O)c2c2n1CCC2	-	-	17	-	-
